A short description of assay [1]: NCATS anti-infectives library activity on the primary C. elegans qHTS viability assay (AID 1745855; calls by dose curve; note: potency is the fitted concentration of half-maximal effect). The conditions noted are these: C. elegans worm area imaging, day 7. In outline:
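Viability read-out is GFP fluorescence of PE254-GFP-FLuc C. elegans, measured by laser cytometry (488 nm) at day 0, 3 and 7. Ten L1 worms per well were incubated 7 days at 21 °C with compounds and bacterial capsules in S medium.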

The target in assay [2] is Nuclear receptor subfamily 1 group I member 3 (Homo sapiens) (UniProt Q14994). Nature of the assay: Primary qHTS for antagonist of constitutive androstane receptor (CAR) against the NCATS DSHEA and TCM libraries (AID 1794836).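 Note: HepG2 cells stably expressing hCAR with CYP2B6 luciferase reporter stimulated by CITCO.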 The conditions noted are these: CAR reporter cell assay, antagonist mode, luciferase; series mostly up to 40 µM. From the text:
Assay Development and Screening Technology Laboratory (ADST)
National Center for Advancing Translational Sciences (NCATS), Rockville, MD
National Institute of Health (NIH), Bethesda, Maryland
Dietary Supplements and Natural Products have minor oversight of their safety and efficacy. We assembled a collection of Dietary Supplements and Natural Products (DSNP) as well as Traditional Chinese Medicinal (TCM) Plant extracts, which were screened against an in vitro panel of assays, including a liver cytochrome p450 enzyme panel, CAR/PXR signaling pathways, and P-gp transporter assays, to assess their activity. This pipeline facilitated the interrogation of Natural Product-Drug Interaction (NaPDI) through prominent metabolizing pathways. In addition, we compared the activity profiles of the DSNP/TCM substances with those of an approved drug collection. […] Overall, we highlight four significant bioactivity profiles (measured by p-values) as examples of this prediction. […]
8; Detector 1; Fluorescence intensity; ViewLux plate reader (excitation 405 nm, emission 540 nm). […]
11; Detector 2; Luminescence intensity; ViewLux. […]
8. Fluorescence intensity (Ex/Em = 405 nm/540 nm) is obtained using the ViewLux plate reader to determine cell viability. […]
10. Luminescence intensity is read using the ViewLux detector.
A general note: qHTS replaces the single test concentration by a dilution series.

Assay [3] in a line: Viability counterscreen for antagonist of constitutive androstane receptor (CAR) against the NCATS DSHEA and TCM libraries (AID 1794837).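 Note: compound exposure lasted 24 h before viability reading.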 The conditions noted are these: CAR reporter cell line viability counterscreen, qHTS; series mostly up to 40 µM. In outline: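 HepG2-CYP2B6-hCAR cells, 2,500/well, were exposed 24 hr at 37C to substances together with 48 uM CITCO (final). Viability was read as CellTiter-Fluor fluorescence (Ex/Em 405/540 nm) after 1 hr.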
A general note: A counterscreen serves to expose hits that act by an unwanted route or on another target.

Assay [4] in a line: Viability counterscreen for agonist of constitutive androstane receptor (CAR) against the NCATS DSHEA and TCM libraries (AID 1794838). The conditions noted are these: HepG2 cell viability counterscreen, CAR agonist assay; series mostly up to 40 µM. The essentials: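 HepG2-CYP2B6-hCAR cells (2,500/well) treated 24 h at 37C with compounds plus 0.75 uM PK11195; viability read by CellTiter-Fluor fluorescence, Ex/Em 405/540 nm.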

The target of assay [5] is Nuclear receptor subfamily 1 group I member 3 (Homo sapiens) (UniProt Q14994). Nature of the assay: Primary qHTS for agonist of constitutive androstane receptor (CAR) against the NCATS DSHEA and TCM libraries (AID 1794839). Note: potency is the fitted concentration of half-maximal effect. Particulars: CAR agonist reporter cells, qHTS luminescence. In outline: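 HepG2-CYP2B6-hCAR cells, 2,500/well, attached 5 h, then dosed with 0.75 µM PK11195 (final) for 24 h at 37 °C. Luciferase luminescence read (ONE-Glo); CellTiter-Fluor viability (Ex/Em 405/540 nm) in same wells; CITCO positive control.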
Nuclear receptor subfamily 1 group I member 3 (Homo sapiens), sequence (Q14994 whole entry, looked up): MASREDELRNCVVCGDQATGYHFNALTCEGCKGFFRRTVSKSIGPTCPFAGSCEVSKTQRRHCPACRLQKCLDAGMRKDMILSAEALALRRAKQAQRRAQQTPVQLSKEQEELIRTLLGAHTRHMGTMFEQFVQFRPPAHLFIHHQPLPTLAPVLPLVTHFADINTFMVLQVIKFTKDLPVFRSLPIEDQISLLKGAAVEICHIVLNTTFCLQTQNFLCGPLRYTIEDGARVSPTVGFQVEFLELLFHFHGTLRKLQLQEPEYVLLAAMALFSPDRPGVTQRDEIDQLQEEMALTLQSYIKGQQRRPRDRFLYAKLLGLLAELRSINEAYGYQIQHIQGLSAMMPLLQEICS

Assay [6] can be described thus: HepG2 viability counterscreen (readout 2: ATP content) against the NCATS DSHEA and TCM libraries (AID 1794840). Particulars: ATP content luminescence; series mostly up to 27.3 µM. In outline:
(§1)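 HepG2 cells, 1,000/well, attached ~4 h, then exposed ~24 h at 37C to substances. Protease activity read by fluorescence of 25 uM GF-AFC (Ex/Em 380/510 nm) after 30 min; ATP then by CellTiter-Glo luminescence.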

Assay [7] can be described thus: HepG2 viability counterscreen (readout 1: protease activity) against the NCATS DSHEA and TCM libraries (AID 1794841).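 Note: cells exposed to compounds for about 24 h before the protease read.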 Particulars: qHTS concentration series; series mostly up to 27.3 µM. The essentials:
as §1

Records with an inconclusive call do not appear. Calls of active or inactive are those of the source. Unless noted, calls come from the whole dose curve; as a rule, active = well fitted curve in the direction sought with a large enough effect; inconclusive = small, poorly fitted or top-dose-only effect, or another doubt; inactive = no such curve, though single readings can be large; an effect the other way counts as inactive or inconclusive.

As to `Cc1sc2c(c1C)C(c1ccc(Cl)cc1)=N[C@@H](CC(=O)OC(C)(C)C)c1nnc(C)n1-2`, the Potency in assay [1] was 4.09 µM (active).
With `O=c1c(O)c(-c2ccc(O)c(O)c2)oc2cc(O)cc(O)c12`, in assay [2], the result was inactive.
Consider `CC(C)=CCOc1c2occc2cc2ccc(=O)oc12`, for which the result in assay [2], in assay [3], in assay [4], in assay [6] and in assay [7] was inactive. Further, in assay [5], the Potency is 14.1 µM (active).

The record behind these values is PubChem BioAssay (NCATS).
